PubChem BioAssay

What follows are molecules tested against Pro-neuregulin-1, membrane-bound isoform (Homo sapiens) (UniProt Q02297) (assay: NRG1 binders on small-molecule microarrays, primary screen, psychiatric disease protein project, biochemical, small-molecule microarray, fluorescence 635/667 (AID 1075;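 also: score combines 667 nm spot fluorescence with signal to noise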)). Settings: NRG1 binding, 635 nm fluorescence, higher = more signal.
Chain of Pro-neuregulin-1, membrane-bound isoform (Homo sapiens) (Q02297 whole entry, looked up, canonical isoform): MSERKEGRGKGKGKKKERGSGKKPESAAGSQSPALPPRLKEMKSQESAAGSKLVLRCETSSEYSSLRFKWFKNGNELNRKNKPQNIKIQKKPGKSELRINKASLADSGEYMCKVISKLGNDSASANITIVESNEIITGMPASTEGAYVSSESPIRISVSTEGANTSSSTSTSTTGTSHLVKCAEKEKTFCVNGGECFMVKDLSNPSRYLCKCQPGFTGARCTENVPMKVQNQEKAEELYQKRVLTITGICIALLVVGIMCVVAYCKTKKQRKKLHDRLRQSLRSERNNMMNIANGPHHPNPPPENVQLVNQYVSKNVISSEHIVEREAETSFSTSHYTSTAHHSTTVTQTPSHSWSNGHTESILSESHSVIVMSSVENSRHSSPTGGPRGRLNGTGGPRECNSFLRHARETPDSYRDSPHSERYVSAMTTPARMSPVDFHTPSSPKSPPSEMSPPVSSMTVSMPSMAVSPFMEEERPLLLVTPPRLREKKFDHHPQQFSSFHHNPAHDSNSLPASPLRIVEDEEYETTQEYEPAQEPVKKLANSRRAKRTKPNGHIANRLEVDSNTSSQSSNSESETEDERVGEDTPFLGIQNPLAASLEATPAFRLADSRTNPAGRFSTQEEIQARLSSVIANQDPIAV

Structure (SMILES) | composite z-score
Cc1ccc(S(=O)(=O)N2[C@@H](c3ccccc3)C(C(=O)O)=CC[C@H]2c2ccccc2)cc1 | 1.06
CC[C@H]1C2=C3C(CC[C@H]4C(OC)OC[C@](C)([C@@H]34)N(C(=O)OC(C)(C)C)C2)C(CO)C1CO (some centres not stated) | 1.32
C=CCN1C(=O)[C@@]2(O[C@@H](CCn3cc([C@H](O)c4ccccc4)nn3)[C@H]([Si](C)(C)c3ccc(OC)cc3)[C@H]2C)c2cc(N3CCOC3=O)ccc21 | -0.344
CO[C@@H]1COC(=O)CC=C[C@@H](C)[C@H](OC)COC(=O)CC=C[C@H]1C | -0.503
CCCC[C@H]1OB(O)C[C@H]2C1=C(COC)C[C@H]1C(=O)N(Cc3ccccc3)C(=O)[C@H]12 | 0.173
C=CC[C@@]1(C(=O)N2CCOCC2)N=C(c2ccc(OCCCO)cc2)O[C@@H]1c1ccccc1 | 1.12
COc1ccc([Si](C)(C)[C@@H]2[C@@H](CCO)O[C@]3(C(=O)N(Cc4ccc(NC(=O)[C@H](C)O)cc4)c4ccccc43)[C@H]2C)cc1 | 1.05
COc1ccc([Si](C)(C)[C@H]2[C@H](CC(=O)N(CCO)Cc3ccccc3)O[C@@]3(C(=O)N(C)c4ccccc43)[C@@H]2C)cc1 | 0.67
NC(=O)[C@H]1[C@@H]2C(=O)O[C@@H](c3ccccc3)[C@@H](c3ccccc3)N2[C@@H](c2ccc(O)cc2)[C@]12C(=O)Nc1ccc(C#CCCO)cc12 | -0.0709
CO[C@H]1O[C@H](CO)[C@@H](OC(=O)Nc2ccc3c(c2)OCO3)[C@H](OC(=O)Nc2ccccc2)[C@@H]1OC(=O)Nc1ccccc1 | 1.27
CC(C)(C)OC(=O)CC[C@@]1(C(=O)NCc2ccccc2)N=C(c2ccc(OCCCO)cc2)O[C@@H]1c1ccccc1 | 1.5
C[C@@H]1CC[C@H]2C(=O)N3CCC[C@H]3C(=O)N2[C@H]1c1ccc(Br)cc1 | -0.267
C=CCNC(=O)[C@H]1[C@@H]2C(=O)O[C@@H](c3ccccc3)[C@@H](c3ccccc3)N2[C@@H](c2ccc(O)cc2)[C@]12C(=O)Nc1ccc(C#CCNC(N)=O)cc12 | 1.07
O=C(NCc1ccccc1)[C@@]1(Cc2ccccc2)COC(c2ccc(OCCCO)cc2)=N1 | 1.51
COc1ccc(C(=O)Nc2ccc(CN3C(=O)[C@]4(O[C@H](CCn5cc(CCO)nn5)[C@@H]([Si](C)(C)c5ccc(OC)cc5)[C@@H]4C)c4ccccc43)cc2)cc1 | 0.485
O=C1C2C=CC(C(O)c3ccccc3)N(n3cnnc3)C2C(=O)N1Cc1ccccc1 (configuration not stated) | 1.33
O=C1c2ccccc2[C@](Cc2ccccc2I)(C(=O)NCC(F)(F)F)[C@H](c2ccc(CO)cc2)N1Cc1ccccc1C(F)(F)F | 1
COCCCNC(=O)[C@@]1(Sc2ccc(C)cc2)CC(=O)N(Cc2cc(C(F)(F)F)cc(C(F)(F)F)c2)[C@@H]1c1ccc(CO)cc1I | 2.17
CC1CC/C=C\[C@H]2OC34C=CCN(Cn5nnc6ccccc65)C(=O)[C@H]3N(C(C)CO)C(=O)[C@@H]4C2C(=O)O1 (some centres not stated) | 1.86
COCCOC(=O)N1C(=O)[C@@]2(c3cc(C#CCNC(N)=O)ccc31)[C@H](C(=O)N1CCCCCCC1)[C@H]1C(=O)O[C@H](c3ccccc3)[C@H](c3ccccc3)N1[C@@H]2c1ccccc1OCCO | 1.03
CO[C@H]1COC(=O)CC=C[C@H](C)[C@@H](OC)COC(=O)CC=C[C@@H]1C | -0.768
C=CCNC(=O)[C@H]1[C@@H]2C(=O)O[C@@H](c3ccccc3)[C@@H](c3ccccc3)N2[C@@H](c2ccccc2OCCO)[C@]12C(=O)N(C(=O)OCCOC)c1ccc(C#CCC(C(=O)OC)C(=O)OC)cc12 | 1.47
CCc1cccc(NC(=O)O[C@H]2[C@H](OC(=O)Nc3ccccc3)[C@@H](OC(=O)Nc3ccccc3)[C@@H](OC)O[C@@H]2CO)c1 | 1.76
O=C1O[C@@H](c2ccccc2)[C@@H](c2ccccc2)N2[C@@H](c3ccccc3OCCO)[C@]3(C(=O)Nc4ccc(C#CC5=CCCCC5)cc43)[C@@H](C(=O)O)[C@H]12 | 0.391
O=C1C[C@@](C(=O)NCCN2CCOCC2)(c2ccc([N+](=O)[O-])cc2)[C@@H](c2ccc(CO)cc2)N1C1CCCCC1 | 0.548
C[C@H]1NC(=O)[C@@H](C)NC(=O)[C@@]23C(=O)N[C@@H](Cc4ccccc4)C2[C@H](C)[C@@]2(C)O[C@H]2C3/C=C/C/C=C\CNC1=O (some centres not stated) | 0.631
CCC#CCN(Cc1ccccc1Br)[C@H](/C=C/c1ccccc1)[C@@H](O)Cc1ccccc1 | -0.0939
